Measurements from PubChem BioAssay.
Values joined by “and” are separate entries in the source; they are usually repeats but may differ in a detail not shown here. Equal values may be shown once. Active and inactive are the calls of the source. Unless noted, the rule behind the calls is not given here.

What was measured:
[1] = system: Botulinum neurotoxin type F light chain protease (Clostridium botulinum); assay: Clostridium botulinum type F light chain protease inhibitors, microsphere substrate cleavage, validation (AID 588459); settings: multiplex microsphere protease substrate cleavage assay, flow cytometry; at 10 µM; stronger effect = higher value
[2] = molecular target: Botulinum neurotoxin type A (Clostridium botulinum) (UniProt P0DPI0); assay: BoNT/A light chain protease inhibitors, biochemical, multiplex microsphere flow cytometry, validation set (AID 588460); settings: at 10 µM, stronger effect = higher value
Botulinum neurotoxin type A (Clostridium botulinum), sequence (P0DPI0 whole entry, looked up): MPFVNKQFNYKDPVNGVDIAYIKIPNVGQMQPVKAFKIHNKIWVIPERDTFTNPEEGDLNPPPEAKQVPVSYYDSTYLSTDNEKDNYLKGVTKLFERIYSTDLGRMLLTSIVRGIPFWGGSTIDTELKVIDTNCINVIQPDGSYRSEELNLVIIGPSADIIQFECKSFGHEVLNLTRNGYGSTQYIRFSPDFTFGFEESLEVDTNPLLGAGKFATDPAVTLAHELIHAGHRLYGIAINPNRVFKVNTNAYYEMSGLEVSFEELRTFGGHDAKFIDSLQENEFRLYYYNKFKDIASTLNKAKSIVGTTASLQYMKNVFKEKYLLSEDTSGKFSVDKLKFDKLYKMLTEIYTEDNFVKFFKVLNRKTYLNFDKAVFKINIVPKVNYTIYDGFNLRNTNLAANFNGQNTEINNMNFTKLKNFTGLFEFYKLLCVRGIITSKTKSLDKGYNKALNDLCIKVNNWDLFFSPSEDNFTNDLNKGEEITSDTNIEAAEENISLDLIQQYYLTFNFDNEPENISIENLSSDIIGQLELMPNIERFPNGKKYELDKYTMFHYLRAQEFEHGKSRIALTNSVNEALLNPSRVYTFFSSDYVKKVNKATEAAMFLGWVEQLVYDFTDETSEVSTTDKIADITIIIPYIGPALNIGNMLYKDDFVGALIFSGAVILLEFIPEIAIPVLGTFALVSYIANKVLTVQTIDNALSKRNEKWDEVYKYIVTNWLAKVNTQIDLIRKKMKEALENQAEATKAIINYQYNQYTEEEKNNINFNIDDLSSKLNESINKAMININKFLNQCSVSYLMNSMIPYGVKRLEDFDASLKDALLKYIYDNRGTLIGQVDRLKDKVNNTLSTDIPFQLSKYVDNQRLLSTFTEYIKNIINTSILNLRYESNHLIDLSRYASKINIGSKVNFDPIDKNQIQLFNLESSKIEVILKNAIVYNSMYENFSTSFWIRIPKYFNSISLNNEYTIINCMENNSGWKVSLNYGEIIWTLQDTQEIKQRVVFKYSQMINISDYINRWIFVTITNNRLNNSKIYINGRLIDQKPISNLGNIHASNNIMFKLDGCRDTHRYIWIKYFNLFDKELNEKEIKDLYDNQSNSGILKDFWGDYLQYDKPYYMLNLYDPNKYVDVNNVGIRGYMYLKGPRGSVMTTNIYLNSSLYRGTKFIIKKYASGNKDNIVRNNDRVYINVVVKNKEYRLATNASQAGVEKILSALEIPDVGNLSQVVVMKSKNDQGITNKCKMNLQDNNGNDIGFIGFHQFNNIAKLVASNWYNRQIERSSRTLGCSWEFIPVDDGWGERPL

[3] = reduced mouse 2C T cell binding to pMHC/ICAM-1 vesicles – MLPCN validation set, flow cytometry, LFA-1/ICAM-1 modulator project, pilot screen (AID 2523;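 active = response below a set limit, under 55% cells CD8-positive and vesicle-bound, and CD8 cells' 90th-percentile brightness under 279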;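 for vesicle binding response: mean PE anti-B7-1 fluorescence of CD8+ cells relative to row control; 100% = QL9-loaded vesicles with DMSO vehicle in the same plate row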); settings: 2C mouse CD8+ T cells, at 7 µM, stronger effect = lower value; double positive events: measured here: CD8+/vesicle+ event percentage
[4] = molecular target: Integrin beta-1 (Homo sapiens) + Integrin alpha-4 (Homo sapiens) (UniProt P13612+P05556); assay: alpha4beta1 integrin LIBS antibody binding reduction – U937 cells, HUTS-21 mAb, flow cytometry, validation set, VLA-4 allosteric modulator project, pilot screen (AID 2674;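 active = inhibition above 50%, about 3 SD of the validation set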;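 note: antibody binding induced by the VLA-4 ligand LDV present at three times its Kd; 0% = LDV ligand with antibody and no compound and 100% = antibody without LDV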); settings: HUTS-21 LIBS mAb binding, at 6.7 µM, stronger effect = higher value
[5] = calorie-restriction mimetic ROS inhibitors, yeast – validation compound set, pilot screen (AID 2706;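 active = superoxide response below 65% of plate, a cut near 3 SD across the whole screen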;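 note: yeast exposed to compound for one week at 30 degrees C before staining; 100% = mean of all compound wells on the same plate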); settings: S. cerevisiae aging, superoxide DHE fluorescence; at 10 µM; stronger effect = lower value
[6] = molecular target: Beta-adrenergic receptor kinase 1 (Homo sapiens) (UniProt P25098); assay: GRK2 binders displacing RNA aptamer, biochemical, validation, human GRK2, bead flow cytometry (AID 488806;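 active = aptamer binding inhibition above 30%, about 3 SD of noise from non-fluorescent compounds; inactive = inhibition at or below 30%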); settings: bead-bound GRK2, FAM-aptamer displacement, at 10 µM, stronger effect = higher value
Beta-adrenergic receptor kinase 1 (Homo sapiens), sequence (P25098 whole entry, looked up): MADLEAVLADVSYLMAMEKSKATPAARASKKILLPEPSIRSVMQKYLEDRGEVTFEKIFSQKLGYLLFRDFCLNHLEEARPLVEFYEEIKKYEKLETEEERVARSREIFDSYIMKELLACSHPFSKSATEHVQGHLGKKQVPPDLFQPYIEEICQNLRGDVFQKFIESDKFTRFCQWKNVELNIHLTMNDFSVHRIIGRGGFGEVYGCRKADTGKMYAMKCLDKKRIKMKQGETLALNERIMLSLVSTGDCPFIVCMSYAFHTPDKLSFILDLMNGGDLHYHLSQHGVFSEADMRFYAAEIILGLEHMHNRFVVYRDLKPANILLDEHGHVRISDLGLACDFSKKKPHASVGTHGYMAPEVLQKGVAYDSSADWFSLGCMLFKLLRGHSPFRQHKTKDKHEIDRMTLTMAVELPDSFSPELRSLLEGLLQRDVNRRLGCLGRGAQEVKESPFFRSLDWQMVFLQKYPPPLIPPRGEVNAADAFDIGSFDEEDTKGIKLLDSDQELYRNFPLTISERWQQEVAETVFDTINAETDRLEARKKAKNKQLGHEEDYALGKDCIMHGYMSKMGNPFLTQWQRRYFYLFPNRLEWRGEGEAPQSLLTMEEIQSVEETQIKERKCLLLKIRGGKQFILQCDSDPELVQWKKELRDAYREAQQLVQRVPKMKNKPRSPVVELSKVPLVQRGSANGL

[7] = molecular target: AP-2 complex subunit beta (Homo sapiens) (UniProt P63010); assay: beta-arrestin/AP2 interaction blockers – biochemical, validation set, GST-AP2 beads, flow cytometry, pilot screen (AID 504541;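 active = inhibition above 54%, about 3 SD of non-fluorescent compounds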;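 note: AP2 carries R879A mutation and is captured from E. coli lysate; bead-bound FITC arrestin peptide fluorescence measuring arrestin peptide binding to AP2; 0% = DMSO wells and 100% = excess unlabeled arrestin peptide control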); settings: FITC arrestin peptide, at 10 µM, stronger effect = higher value
AP-2 complex subunit beta (Homo sapiens), sequence (P63010 whole entry, looked up, one chain of several): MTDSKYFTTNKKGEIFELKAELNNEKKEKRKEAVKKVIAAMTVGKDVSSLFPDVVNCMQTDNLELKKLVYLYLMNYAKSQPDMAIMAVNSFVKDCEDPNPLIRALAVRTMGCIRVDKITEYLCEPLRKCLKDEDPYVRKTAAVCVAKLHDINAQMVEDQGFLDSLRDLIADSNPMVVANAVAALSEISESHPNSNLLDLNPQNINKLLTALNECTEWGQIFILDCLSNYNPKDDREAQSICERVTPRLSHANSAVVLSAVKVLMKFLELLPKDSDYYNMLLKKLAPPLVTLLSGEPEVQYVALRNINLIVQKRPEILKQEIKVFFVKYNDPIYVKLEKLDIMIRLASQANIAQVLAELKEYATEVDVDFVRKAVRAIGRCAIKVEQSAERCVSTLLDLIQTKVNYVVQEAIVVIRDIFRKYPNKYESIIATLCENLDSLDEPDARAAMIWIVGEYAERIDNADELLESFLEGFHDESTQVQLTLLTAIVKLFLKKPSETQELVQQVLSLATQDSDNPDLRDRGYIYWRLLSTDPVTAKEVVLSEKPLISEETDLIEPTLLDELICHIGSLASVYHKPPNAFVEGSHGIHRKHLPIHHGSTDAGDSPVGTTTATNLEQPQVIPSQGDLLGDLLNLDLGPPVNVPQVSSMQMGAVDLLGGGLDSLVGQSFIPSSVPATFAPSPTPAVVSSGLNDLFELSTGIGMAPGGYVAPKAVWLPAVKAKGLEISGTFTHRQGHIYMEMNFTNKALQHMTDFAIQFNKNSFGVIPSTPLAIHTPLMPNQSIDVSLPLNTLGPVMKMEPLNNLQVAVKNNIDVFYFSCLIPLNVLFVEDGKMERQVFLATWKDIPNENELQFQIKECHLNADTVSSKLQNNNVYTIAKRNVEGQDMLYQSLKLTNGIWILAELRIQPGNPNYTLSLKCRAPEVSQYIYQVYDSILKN

[8] = cytosolic pH regulators acting via V-ATPase – S. cerevisiae, pHLuorin, HTS validation (AID 504600; in the data active = response above about 15%;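 note: plate controls were DMSO for no effect and reference compound for full effect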); settings: V-ATPase proton transport, at 10 µM, stronger effect = higher value
[9] = system: anti-desmoglein-3 scFv antibody binding to human DSG3; assay: blockers of pathogenic pemphigus antibody–desmoglein-3 binding – biochemical, validation compound set, bead-based, flow cytometry, pilot screen (AID 588368;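 active = binding below the plate cutoff, the plate median minus 3 SD, with a reading above zero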;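 note: signal is the median channel fluorescence of bead-bound GFP antibody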); settings: Protein G beads, DSG3-Fc, scFv-GFP binding, at 10 µM, stronger effect = lower value
[10] = molecular target: Lethal factor (Bacillus anthracis) (UniProt P15917); assay: Bacillus anthracis lethal factor inhibition, microsphere flow cytometry protease assay, validation at 10 µM (AID 588461); settings: multiplex microsphere protease cleavage assay, stronger effect = higher value
Lethal factor (Bacillus anthracis), sequence (P15917 whole entry, looked up): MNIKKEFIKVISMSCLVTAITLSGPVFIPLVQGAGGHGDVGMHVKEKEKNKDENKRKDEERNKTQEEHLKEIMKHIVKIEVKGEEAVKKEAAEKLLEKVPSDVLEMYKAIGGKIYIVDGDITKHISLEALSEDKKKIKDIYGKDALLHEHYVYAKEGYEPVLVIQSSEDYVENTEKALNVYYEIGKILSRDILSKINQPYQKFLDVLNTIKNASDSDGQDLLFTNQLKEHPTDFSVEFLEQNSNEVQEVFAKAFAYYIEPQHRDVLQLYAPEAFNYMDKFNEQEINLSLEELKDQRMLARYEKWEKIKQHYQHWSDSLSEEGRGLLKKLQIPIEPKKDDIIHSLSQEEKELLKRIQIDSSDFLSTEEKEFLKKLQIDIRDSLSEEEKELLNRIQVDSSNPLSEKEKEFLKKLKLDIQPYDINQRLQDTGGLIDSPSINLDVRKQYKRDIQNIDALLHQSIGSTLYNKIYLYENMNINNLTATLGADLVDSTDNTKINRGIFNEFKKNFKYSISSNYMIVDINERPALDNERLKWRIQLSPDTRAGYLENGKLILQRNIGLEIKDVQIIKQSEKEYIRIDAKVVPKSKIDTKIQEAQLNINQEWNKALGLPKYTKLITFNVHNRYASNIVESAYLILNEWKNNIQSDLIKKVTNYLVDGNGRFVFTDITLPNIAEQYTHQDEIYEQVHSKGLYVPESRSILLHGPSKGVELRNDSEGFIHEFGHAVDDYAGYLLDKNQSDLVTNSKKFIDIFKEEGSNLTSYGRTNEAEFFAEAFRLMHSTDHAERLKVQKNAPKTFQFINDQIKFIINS

[11] = Nile Red efflux blockade in pump-expressing yeast – validation compound set, multiplex, phenotypic, pilot screen (AID 588506;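 active = efflux inhibition above 0.42, the validation set average plus 4 SD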;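 note: Nile Red retained in cells so higher fluorescence means more efflux inhibition; 0 = negative control wells and 1 = enniatin B 25 µM full block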); settings: S. cerevisiae pump-expressing triplex, Nile Red efflux flow cytometry; at 10 µM; stronger effect = higher value
[12] = molecular target: ATP-binding cassette sub-family B member 6 (Homo sapiens) (UniProt Q9NP58); assay: blockers of ABCB6-driven porphyrin uptake – K562-ABCB6 cells, flow cytometry, validation set, pilot screen (AID 588550;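 active = inhibition above the screen-wide mean plus 3 SD, about 51%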;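 note: 0% = DMSO wells and 100% = benzethonium chloride 70 µM positive control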); settings: K562-ABCB6 porphyrin accumulation, 1 h, at 10 µM, stronger effect = higher value
ATP-binding cassette sub-family B member 6 (Homo sapiens), sequence (Q9NP58 whole entry, looked up): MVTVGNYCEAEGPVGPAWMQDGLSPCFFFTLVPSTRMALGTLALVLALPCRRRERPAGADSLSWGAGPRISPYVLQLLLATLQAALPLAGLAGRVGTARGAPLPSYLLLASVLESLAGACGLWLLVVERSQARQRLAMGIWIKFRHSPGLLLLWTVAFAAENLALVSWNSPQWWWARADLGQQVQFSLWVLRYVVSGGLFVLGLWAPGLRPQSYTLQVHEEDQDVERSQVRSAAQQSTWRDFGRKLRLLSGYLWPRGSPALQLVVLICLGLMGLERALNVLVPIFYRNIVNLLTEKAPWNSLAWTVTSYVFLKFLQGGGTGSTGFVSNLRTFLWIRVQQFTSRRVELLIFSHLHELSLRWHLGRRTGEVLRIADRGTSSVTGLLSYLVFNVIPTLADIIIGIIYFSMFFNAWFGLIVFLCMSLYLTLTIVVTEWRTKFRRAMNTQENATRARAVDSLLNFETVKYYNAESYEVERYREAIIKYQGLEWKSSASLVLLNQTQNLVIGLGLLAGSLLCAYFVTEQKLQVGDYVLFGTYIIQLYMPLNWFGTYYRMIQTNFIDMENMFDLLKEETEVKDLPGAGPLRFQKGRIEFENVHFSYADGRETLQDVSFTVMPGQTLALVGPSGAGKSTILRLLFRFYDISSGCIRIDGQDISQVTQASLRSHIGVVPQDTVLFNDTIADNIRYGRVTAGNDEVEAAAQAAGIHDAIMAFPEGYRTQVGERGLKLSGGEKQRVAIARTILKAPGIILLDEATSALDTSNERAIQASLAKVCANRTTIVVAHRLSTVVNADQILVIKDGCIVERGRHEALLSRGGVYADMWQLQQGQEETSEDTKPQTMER

[13] = AML differentiation inducers, ER-HoxA9 marrow cells – cell-based, GFP/MAC1 double positive, flow cytometry, validation set, primary screen (AID 588685;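 active = differentiation response of at least 50%, scaled between solvent and reference control, from cells with both markers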;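 note: compound exposure lasts four days before antibody staining and flow analysis; 0% = DMSO wells and 100% = 5 µM fulvestrant positive control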); settings: stronger effect = higher value
[14] = hit retest on RPL19A-GFP reporter strain – cell-based, S. cerevisiae, flow cytometry, cherry picks, mother/daughter gates, confirmation (AID 2270;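 active = GFP response below 50% of the DMSO control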); settings: 3 h, at 10 µM, stronger effect = lower value, 100 = same GFP as DMSO wells
[15] = yeast TOR pathway reporter LAP4-GFP change – cell-based, cherry picks, flow cytometry, mother/daughter gates, confirmation (AID 2271;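 active = GFP response above 150% of the DMSO control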;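 note: ratio of sample to DMSO plate mean so 100% equals DMSO level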); settings: S. cerevisiae LAP4-GFP strain, 3 h, at 10 µM, stronger effect = higher value
[16] = TOR pathway CIT2 reporter hit retest – S. cerevisiae, GFP fusion, cherry picks, mother/daughter gates, confirmation (AID 2274;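 active = GFP response above 150% of the DMSO level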); settings: S. cerevisiae CIT2-GFP strain, flow cytometry, 3 h, at 10 µM, stronger effect = higher value
[17] = measured here: daughter cell gate
[18] = measured here: mother cell gate
[19] = measured here: daughter cell gate response
[20] = measured here: mother cell gate response

CN1[C@@H]2CC(OC(=O)[C@H](CO)c3ccccc3)C[C@H]1[C@@H]1O[C@@H]12 (stereo not given in full)
inactive: inhibition [1] -2.9% | inhibition [2] -2.7% and -1%

NC(N)=NC(N)=NCCc1ccccc1
inactive: inhibition [1] -1% | inhibition [2] -0.8%

CC12CN3CC(c4ccccc4)(CN(C1)C31CCCCC1)C2=O
60.1%: double positive events [3]
inactive: vesicle binding response [3] 232% | inhibition [4] 9.13% | superoxide response (% of plate) [5] 90.5% | aptamer binding inhibition [6] 4% | inhibition [7] -0.95% | response [8] 0.31% | binding (% of control) [9] 99.5% | inhibition [1] 2.1% | inhibition [2] -0.1% | inhibition [10] -2.8% | efflux inhibition (fraction of control) [11] -0.03 | inhibition [12] -51% | differentiation response [13] 13.6%

CN1[C@@H]2CC[C@H]1CC(OC(=O)C1C=Nc3ccccc31)C2 (stereo not given in full)
52.3%: double positive events [3]
inactive: vesicle binding response [3] 136% | inhibition [4] 20.3% | superoxide response (% of plate) [5] 111% | aptamer binding inhibition [6] 0% | inhibition [7] -15.4% | response [8] -15% | binding (% of control) [9] 93.3% | inhibition [1] 1.4% | inhibition [2] -0.6% | inhibition [10] 4.3% | efflux inhibition (fraction of control) [11] -0.2 | inhibition [12] 7% | differentiation response [13] -3.43%

O=C1NC(=S)NC(=O)C1=Cc1ccc2c(c1)CCN2CCCCl
76%: GFP response, % of DMSO [16, 18]
90.2%: GFP response, % of DMSO [16, 17]
184%: GFP response relative to DMSO [15, 20]
87.8%: GFP response vs DMSO [14, 17]
110%: GFP response relative to DMSO [15, 19]
86%: GFP response vs DMSO [14, 18]
active: GFP response relative to DMSO [15] 163%
inactive: GFP response vs DMSO [14] 98.4% | GFP response, % of DMSO [16] 85.7%

CC1(C)OC(c2ccccc2)=C/C(=C/C=C2C(=O)NC(=S)NC2=O)O1
121%: GFP response, % of DMSO [16, 17]
active: GFP response relative to DMSO [15] 203%
98.5%: GFP response vs DMSO [14, 18]
117%: GFP response, % of DMSO [16, 18]
99.3%: GFP response vs DMSO [14, 17]
160%: GFP response relative to DMSO [15, 20]
inactive: GFP response vs DMSO [14] 97.8% | GFP response, % of DMSO [16] 119%

c1cnc2c(c1)ccc1ncccc12
64.8%: double positive events [3]
inactive: vesicle binding response [3] 165% | inhibition [4] 0.59% | superoxide response (% of plate) [5] 83.3% | aptamer binding inhibition [6] 8% | inhibition [7] -6.24% | binding (% of control) [9] 102% | inhibition [1] -4.1% | inhibition [2] -0.7% | inhibition [10] -2.4% | efflux inhibition (fraction of control) [11] 0.08 | inhibition [12] 4% | differentiation response [13] -17.8%
active: response [8] 21.4%

Clc1ccc(COC(Cn2ccnc2)c2ccc(Cl)cc2Cl)c(Cl)c1 (stereo not given)
inactive: vesicle binding response [3] 306% | inhibition [4] -1.12% | superoxide response (% of plate) [5] 76.7% | aptamer binding inhibition [6] 4% | inhibition [7] -8.06% | binding (% of control) [9] 104% | inhibition [1] 0.4% | inhibition [2] -0.5% | inhibition [10] -5.1% | efflux inhibition (fraction of control) [11] 0.33 | inhibition [12] 5% | differentiation response [13] -1.05%
active: response [8] 75%
71.9%: double positive events [3]

C[C@]12CCC(=O)C(O)=C1CC[C@@H]1[C@@H]2CC[C@]2(C)C(=O)CC[C@@H]12
97.5%: GFP response vs DMSO [14, 17]
68.3%: double positive events [3]
102%: GFP response relative to DMSO [15, 19]
103%: GFP response relative to DMSO [15, 20] | GFP response, % of DMSO [16, 17]
105%: GFP response, % of DMSO [16, 18]
99.2%: GFP response vs DMSO [14, 18]
inactive: GFP response vs DMSO [14] 99.3% | GFP response relative to DMSO [15] 102% | GFP response, % of DMSO [16] 104% | vesicle binding response [3] 118% | inhibition [4] 10.3% | superoxide response (% of plate) [5] 97.5% | aptamer binding inhibition [6] 1% | inhibition [7] 0.25% | response [8] -1.14% | binding (% of control) [9] 110% | inhibition [1] 0.8% | inhibition [2] -1.4% | inhibition [10] -6.6% | efflux inhibition (fraction of control) [11] -0.17 | inhibition [12] 21% | differentiation response [13] 3.28%

CCC1(c2ccccc2)C(=O)NCNC1=O
inactive: inhibition [1] 0% | inhibition [2] -0.9%

c1ccc2c(c1)OCC(C1=NCCN1)O2 (stereo not given)
inactive: vesicle binding response [3] 163% | inhibition [4] 0.69% | superoxide response (% of plate) [5] 90.8% | aptamer binding inhibition [6] 1% | inhibition [7] -3.31% | response [8] 3.01% | binding (% of control) [9] 99.6% | inhibition [1] -2.1% | inhibition [2] 0.1% | inhibition [10] 0.2% | efflux inhibition (fraction of control) [11] -0.12 | inhibition [12] 7% | differentiation response [13] -19.6%
56.2%: double positive events [3]

CCC(COC(=O)c1cc(OC)c(OC)c(OC)c1)(c1ccccc1)N(C)C (stereo not given)
73.3%: double positive events [3]
inactive: vesicle binding response [3] 306% | inhibition [4] 1.44% | superoxide response (% of plate) [5] 93.6% | aptamer binding inhibition [6] 1% | inhibition [7] -3.75% | response [8] -2.48% | binding (% of control) [9] 98.7% | inhibition [1] -3.5% | inhibition [2] -2.8% | inhibition [10] -8.8% | efflux inhibition (fraction of control) [11] 0.04 | inhibition [12] 15% | differentiation response [13] -3.02%
